The target of experiment [1] is Peroxisome proliferator-activated receptor gamma (Homo sapiens) (UniProt P37231). Nature of the experiment: qHTS assay to identify small molecule antagonists of the peroxisome proliferator-activated receptor gamma (PPARg) signaling pathway (AID 743191; calls by dose curve; note: nearly all actives have a fitted effect of over 30% in size; note: potency is the fitted concentration of half-maximal effect; for ratio activity, negative = inhibition: series mostly up to about 63 µM). The method, boiled down: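 GeneBLAzer PPARg UAS-bla HEK293H cells carrying a UAS-driven beta-lactamase reporter were plated at 3000 cells/well, preincubated 5 h at 37C, then given compound for 17 h at 37C; LiveBLAzer B/G FRET substrate was read after 1 h at room temperature.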

The nature of experiment [2]: qHTS assay to identify small molecule antagonists of the peroxisome proliferator-activated receptor gamma (PPARg) signaling pathway - cell viability counter screen (AID 743194). Note: nearly all actives have a fitted effect of over 55% in size. An outline of the steps: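 PPARg-UAS-bla HEK293H cells were plated, rested 5 h at 37 C, then treated with compounds plus rosiglitazone (50 nM final) for 17 h at 37 C; viability was then read by CellTiter-Glo luminescence after 30 min at room temperature.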
Background: In qHTS, concentration-response curves come from the screen itself.

Experiment [3] can be described thus: qHTS assay for small molecule agonists of the antioxidant response element (ARE) signaling pathway (AID 743202; active = well fitted activation curve with a large enough effect in the signal ratio in the repeat runs, not every such curve was filed as active; the % refers to the signal ratio; note: potency is the fitted concentration of half-maximal effect). An outline of the steps:
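Read-out: LiveBLAzer B/G FRET substrate fluorescence after 2 h at room temperature, following 16 h compound treatment at 37 C of HepG2 cells carrying an ARE-driven beta-lactamase reporter.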

Experiment [4] in a line: qHTS assay for small molecule agonists of the antioxidant response element (ARE) signaling pathway - cell viability counter screen (AID 743203; calls by dose curve; note: nearly all actives have a fitted effect of over 55% in size). The method, boiled down:
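Following 16 hrs of compound treatment at 37C, HepG2 cells with an ARE-controlled beta-lactamase gene were lysed with CellTiter-Glo. Luminescence was read after 30 min at room temperature.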

Experiment [5] is described as follows: qHTS assay for small molecule activators of the heat shock response signaling pathway - cell viability counter screen (AID 743209). Note: nearly all actives have a fitted effect of over 50% in size. The method, boiled down: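 Readout: CellTiter-Glo luminescence, 30 min at room temperature. System: HSE-bla HeLa cells, 1500/well, plated overnight. Treatment: compounds in DMSO, 5 h at 37 C.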
A short description of experiment [6]: qHTS assay for small molecule activators of the heat shock response signaling pathway (AID 743210; active = well fitted activation curve with a large enough effect in the signal ratio in the repeat runs, with a control signal flat, not every such curve was filed as active; the % refers to the signal ratio; note: series mostly up to about 63 µM). The method, boiled down: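 HSE-bla HeLa cells (beta-lactamase reporter under heat shock response elements) were exposed to compounds for 5 h at 37 C, then loaded with LiveBLAzer B/G FRET substrate for 2.5 h at room temperature before fluorescence reading.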
The nature of experiment [7]: qHTS assay to identify small molecule antagonists of the estrogen receptor alpha (ER-alpha) signaling pathway - cell viability counter screen (AID 743074; calls by dose curve; note: nearly all actives have a fitted effect of over 45% in size).
A short description of experiment [8]: qHTS assay to identify small molecule antagonists of the estrogen receptor alpha (ER-alpha) signaling pathway using the BG1 cell line - cell viability counter screen (AID 743081).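 Note: compound given together with 17beta-estradiol as the ER stimulus; series mostly up to about 70 µM; nearly all actives have a fitted effect of over 45% in size.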
For the next experiment, the target named is Aromatase (Homo sapiens) (UniProt P11511). Nature of the experiment: qHTS assay to identify aromatase inhibitors (AID 743083). For activity, negative = inhibition: series mostly up to about 70 µM. Note: nearly all actives have a fitted effect of over 55% in size. Note: potency is the fitted concentration of half-maximal effect.
The nature of experiment [9]: qHTS assay to identify aromatase inhibitors - cell viability counter screen (AID 743084).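 Note: cells stimulated with testosterone during compound exposure; nearly all actives have a fitted effect of over 55% in size.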
The target in experiment [10] is Aryl hydrocarbon receptor (Homo sapiens) (UniProt P35869). Nature of the experiment: qHTS assay to identify small molecule that activate the aryl hydrocarbon receptor (AhR) signaling pathway (AID 743085).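 Note: HG2L7.5c1 human HepG2 liver cells with stably integrated DRE-driven firefly reporter; series mostly up to about 70 µM; nearly all actives have a fitted effect of over 15% in size.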 An outline of the steps:
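Luminescence (ONE-Glo) from a dioxin-responsive-element luciferase reporter in HG2L7.5c1 HepG2 cells after 24 hr compound exposure at 37C; viability measured by CellTiter-Fluor fluorescence beforehand.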

Experiment [11] can be described thus: qHTS assay to identify small molecule that activate the aryl hydrocarbon receptor (AhR) signaling pathway - cell viability counter screen (AID 743086).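 Note: HepG2 liver cells carrying the AhR DRE luciferase reporter; series mostly up to about 70 µM; nearly all actives have a fitted effect of over 45% in size.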 The method, boiled down: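 HepG2-AhR-luc (HG2L7.5c1) cells, 4000/well, were preincubated 5 h at 37C, exposed to compound in qHTS format for 24 hr at 37C, then given CellTiter-Fluor for 30 min; viability was read as fluorescence in the reporter wells.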

Experiment [12] addresses Peroxisome proliferator-activated receptor gamma (Homo sapiens) (UniProt P37231). Nature of the experiment: qHTS assay to identify small molecule agonists of the peroxisome proliferator-activated receptor gamma (PPARg) signaling pathway (AID 743094; active = well fitted activation curve with a large enough effect in the signal ratio in the repeat runs, not every such curve was filed as active; the % refers to the signal ratio). The method, boiled down: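 Compounds dissolved in DMSO were added to PPARg UAS-bla HEK293H cells for 17 h at 37C, and reporter expression was quantified by fluorescence intensity after 1 h with LiveBLAzer B/G FRET substrate.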

The nature of experiment [13]: qHTS assay to identify small molecule antagonists of the thyroid receptor (TR) signaling pathway (AID 743065). An outline of the steps: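 GH3.TRE-Luc rat pituitary cells carrying two TR response elements driving luciferase were plated for 4 h, given compound plus 1 nM T3 (final), and incubated 23.5 h at 37 C. ONE-Glo luminescence measured reporter inhibition; CellTiter-Fluor fluorescence tracked cytotoxicity.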

Experiment [14] has as its system thyroid hormone receptor (rat, GH3 cells). Kind of experiment: qHTS assay to identify small molecule agonists of the thyroid receptor (TR) signaling pathway (AID 743066; calls by dose curve).
For experiment [15], the target named is Estrogen receptor (Homo sapiens) (UniProt P03372). Kind of experiment: qHTS assay to identify small molecule antagonists of the estrogen receptor alpha (ER-alpha) signaling pathway (AID 743069; active = well fitted curve in the direction sought with a large enough effect in the signal ratio in the repeat runs, not every such curve was filed as active; the % refers to the signal ratio). An outline of the steps: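 HEK293 cells stably carrying an ER-alpha-UAS-bla beta-lactamase reporter were pre-cultured overnight in 2% charcoal-stripped FBS medium. Test compounds in DMSO were added together with 17beta-estradiol for 18 hr at 37C. Read-out was fluorescence after 2 hr with LiveBLAzer B/G FRET substrate at room temperature.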

For experiment [16] the target is unchanged. Nature of the experiment: qHTS assay to identify small molecule agonists of the estrogen receptor alpha (ER-alpha) signaling pathway (AID 743075; calls by dose curve).
Experiment [17] has the same target. Nature of the experiment: qHTS assay to identify small molecule agonists of the estrogen receptor alpha (ER-alpha) signaling pathway using the BG1 cell line (AID 743079). Note: nearly all actives have a fitted effect of over 20% in size.
Experiment [18] in a line: qHTS assay to identify small molecule antagonists of the estrogen receptor alpha (ER-alpha) signaling pathway using the BG1 cell line (AID 743080; calls by dose curve;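 note: BG1 cells stimulated with 17beta-estradiol alongside compound; series mostly up to about 70 µM; nearly all actives have a fitted effect of over 25% in size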). The method, boiled down: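 BG1-Luc-4E2 cells (endogenous full-length ER-alpha, stable 4×ERE-luciferase) were starved 5 days in phenol-red-free medium with 10% charcoal-stripped FBS, plated 24 h, then given compound plus 17beta-estradiol for 21.5 h at 37 C; ONE-Glo luminescence read after 30 min.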

Here are results for 23 molecules from PubChem BioAssay (Tox21).

Each structure is given as a SMILES string. Inconclusive results are not listed. Values without a mark were called inactive. Active and inactive are the calls of the source. Unless noted, calls come from the whole dose curve; as a rule, active = well fitted curve in the direction sought with a large enough effect in the repeat runs; inconclusive = weak or mixed curves; inactive = no such curve, though single readings can be large; an effect the other way counts as inactive or inconclusive.
% is set by controls: 0 for no effect and ±100 for the full control effect.

Sequence of Aromatase (Homo sapiens) (P11511 whole entry, looked up): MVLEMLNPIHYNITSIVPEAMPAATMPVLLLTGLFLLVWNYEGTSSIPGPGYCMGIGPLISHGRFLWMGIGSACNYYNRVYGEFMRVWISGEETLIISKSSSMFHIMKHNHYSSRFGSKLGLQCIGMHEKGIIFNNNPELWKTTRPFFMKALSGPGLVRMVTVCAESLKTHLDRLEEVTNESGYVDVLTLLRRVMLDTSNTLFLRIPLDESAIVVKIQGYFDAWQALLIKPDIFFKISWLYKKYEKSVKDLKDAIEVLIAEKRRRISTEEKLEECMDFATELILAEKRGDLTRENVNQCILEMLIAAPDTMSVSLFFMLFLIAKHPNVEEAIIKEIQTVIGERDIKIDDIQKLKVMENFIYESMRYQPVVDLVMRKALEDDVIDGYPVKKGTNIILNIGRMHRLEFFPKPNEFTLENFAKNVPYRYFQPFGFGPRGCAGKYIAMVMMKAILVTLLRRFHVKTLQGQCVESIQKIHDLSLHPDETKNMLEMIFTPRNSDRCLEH
Sequence of Peroxisome proliferator-activated receptor gamma (Homo sapiens) (P37231 whole entry, looked up): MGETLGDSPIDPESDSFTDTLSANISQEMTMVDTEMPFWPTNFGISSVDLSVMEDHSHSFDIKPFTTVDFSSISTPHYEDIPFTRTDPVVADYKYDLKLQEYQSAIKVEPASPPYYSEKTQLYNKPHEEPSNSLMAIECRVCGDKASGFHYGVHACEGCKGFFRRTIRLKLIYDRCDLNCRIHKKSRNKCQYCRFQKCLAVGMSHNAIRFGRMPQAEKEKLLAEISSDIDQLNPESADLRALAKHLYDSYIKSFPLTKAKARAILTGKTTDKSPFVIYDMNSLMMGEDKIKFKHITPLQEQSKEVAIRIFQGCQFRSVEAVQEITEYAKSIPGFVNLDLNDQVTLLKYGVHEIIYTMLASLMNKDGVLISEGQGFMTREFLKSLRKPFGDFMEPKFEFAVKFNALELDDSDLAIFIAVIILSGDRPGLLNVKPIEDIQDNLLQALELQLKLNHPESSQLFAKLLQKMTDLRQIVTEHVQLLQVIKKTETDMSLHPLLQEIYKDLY
Sequence of Aryl hydrocarbon receptor (Homo sapiens) (P35869 whole entry, looked up): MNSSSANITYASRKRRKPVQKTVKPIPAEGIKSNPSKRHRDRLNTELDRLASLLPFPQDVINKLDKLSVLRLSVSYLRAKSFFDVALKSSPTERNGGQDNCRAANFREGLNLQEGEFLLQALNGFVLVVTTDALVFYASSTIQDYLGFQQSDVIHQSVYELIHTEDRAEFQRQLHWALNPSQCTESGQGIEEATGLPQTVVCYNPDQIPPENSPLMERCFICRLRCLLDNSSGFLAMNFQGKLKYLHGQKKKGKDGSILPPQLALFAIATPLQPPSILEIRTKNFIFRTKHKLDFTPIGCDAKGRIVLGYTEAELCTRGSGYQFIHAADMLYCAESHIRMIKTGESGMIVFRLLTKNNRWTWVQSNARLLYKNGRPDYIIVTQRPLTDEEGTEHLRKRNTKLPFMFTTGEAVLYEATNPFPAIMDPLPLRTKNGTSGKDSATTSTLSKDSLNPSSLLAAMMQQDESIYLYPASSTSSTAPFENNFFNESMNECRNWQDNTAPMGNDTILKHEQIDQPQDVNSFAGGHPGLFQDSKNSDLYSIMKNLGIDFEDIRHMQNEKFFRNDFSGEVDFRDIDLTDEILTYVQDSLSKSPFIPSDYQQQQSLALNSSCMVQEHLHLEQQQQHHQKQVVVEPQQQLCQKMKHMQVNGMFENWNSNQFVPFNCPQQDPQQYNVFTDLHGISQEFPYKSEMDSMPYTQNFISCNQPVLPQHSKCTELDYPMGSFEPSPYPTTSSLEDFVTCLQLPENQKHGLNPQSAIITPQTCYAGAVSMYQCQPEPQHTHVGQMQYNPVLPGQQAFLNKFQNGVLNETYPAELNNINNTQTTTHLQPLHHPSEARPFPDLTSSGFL
Sequence of Estrogen receptor (Homo sapiens) (P03372 whole entry, looked up): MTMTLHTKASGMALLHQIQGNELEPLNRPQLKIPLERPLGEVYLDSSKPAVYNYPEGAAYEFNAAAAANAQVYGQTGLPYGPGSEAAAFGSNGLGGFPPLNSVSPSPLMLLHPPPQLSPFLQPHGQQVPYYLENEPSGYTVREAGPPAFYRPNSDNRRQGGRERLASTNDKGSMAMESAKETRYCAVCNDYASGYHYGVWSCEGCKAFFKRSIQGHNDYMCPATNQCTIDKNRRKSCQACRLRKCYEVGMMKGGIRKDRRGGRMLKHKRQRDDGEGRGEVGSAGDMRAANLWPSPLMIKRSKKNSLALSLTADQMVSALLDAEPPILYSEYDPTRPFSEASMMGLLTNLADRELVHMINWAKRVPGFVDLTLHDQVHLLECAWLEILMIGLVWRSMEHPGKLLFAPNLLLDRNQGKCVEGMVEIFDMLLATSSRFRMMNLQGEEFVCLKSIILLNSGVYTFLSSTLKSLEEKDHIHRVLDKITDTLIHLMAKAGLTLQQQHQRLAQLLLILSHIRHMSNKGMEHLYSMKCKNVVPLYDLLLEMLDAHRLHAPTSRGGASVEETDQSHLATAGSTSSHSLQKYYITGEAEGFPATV

Consider `COc1ccc2nc(SCc3ncc(C)c(OC)c3C)[nH]c2c1`, for which the Potency result in [1] and in experiment [3] was “inactive” each time. Also, the call in experiment [2], in experiment [4] and in [5] was inactive.
In the case of `CC(C)(C)c1nnc(NS(=O)(=O)c2ccc(N)cc2)s1`, the result in experiment [2], in [4], in experiment [5] and in [6] was inactive. Further, the Potency entry in experiment [3] is “inactive”.
On to `CCCCCCCCCCCCCC`, for which the molecule was classed as inactive in [7], in [8], in experiment [12], in [2], in experiment [5] and in experiment [6]. For the same molecule, the Potency entry (with Aromatase (Homo sapiens); in experiment [9]; in experiment [10]; in [11]) was “inactive” throughout.
In the case of `CCn1ccc(NS(=O)(=O)c2ccc(N)cc2)nc1=O`, the molecule was classed as inactive in experiment [2], in experiment [4] and in [5].
Turning to `O=C(OCC(O)CO)c1ccccc1Nc1ccnc2c(C(F)(F)F)cccc12` (configuration not stated), the values for the Potency in [1] and in experiment [3] were 16.8 µM (active) and 26.6 µM (active), respectively. Besides, the outcome in experiment [2], in experiment [4], in [5] and in experiment [6] was inactive.
On to `COCCc1ccc(OCC2CO2)cc1` (configuration not stated), for which the result in [4] and in experiment [5] was inactive.
Turning to `NCCN1CCOCC1`, the Potency entry (in experiment [13]; with Aromatase (Homo sapiens); in [9]; in experiment [10]; in [11]; in experiment [3]) was “inactive” each time. For the same molecule, the result in experiment [14], in experiment [8], in experiment [2], in experiment [4], in experiment [5] and in [6] was inactive.
For the molecule `Cc1[nH]cnc1-c1ccc(Cl)cc1`, the Potency result in experiment [1] and in [3] was “inactive” each time. Moreover, the result in experiment [2], in [4] and in experiment [5] was inactive.
`CC(C)C(=O)OCc1cccc(OC(=O)[C@@H]2N3C(=O)[C@@H](NC(=O)Cc4ccccc4)[C@H]3SC2(C)C)c1`: the Potency entry in [1] and in [3] was “inactive” in each case. Also, the molecule was called inactive in [2] and in experiment [6].
Consider `CC(N)C(=O)OC(C)(C)Cc1ccc(Cl)cc1` (configuration not stated), for which the molecule was called inactive in [14], in [15], in experiment [7], in experiment [16], in [8] and in experiment [12]. The result in [2], in experiment [4], in experiment [5] and in experiment [6] was inactive. The Potency result (in [17]; in [18]; with Aromatase (Homo sapiens); in experiment [9]; in [10]; in [11]) was “inactive” each time. In addition, the Potency entry in experiment [1] and in experiment [3] was “inactive” each time.
Take `CN1CCN(CC(=O)N2c3ccccc3C(=O)Nc3cccnc32)CC1`: the outcome in experiment [15], in [7], in experiment [16], in experiment [8] and in experiment [12] was inactive. The Potency result (in experiment [17]; in [18]; with Aromatase (Homo sapiens); in experiment [10]; in [11]) was “inactive” throughout. Besides, the ratio activity, negative = inhibition in [1] was 0.895% [at 5.95 µM]. The activity change, negative = cytotoxicity in [2] is 4.99% [at 5.95 µM]. Besides, the figures for the activation in experiment [3] and in [6] were 3.2% [at 8.36 µM] and -0.267% [at 5.95 µM], respectively. Also, the viability change, negative = cytotoxic in [4] is 1.72% [at 8.36 µM].
For the molecule `Cc1ccc2ccc(Cl)cc2n1`, the Potency entry in experiment [1] and in experiment [3] was “inactive” each time. Further, the molecule was classed as inactive in [2], in experiment [4], in [5] and in [6].
On to `Cc1cc(NC(=O)C2=C(O)c3ccccc3S(=O)(=O)N2C)no1`, for which the Potency result (in experiment [13]; with Aromatase (Homo sapiens); in [9]; in experiment [10]; in experiment [11]; in experiment [3]) was “inactive” throughout. For the same molecule, the molecule was classed as inactive in experiment [14], in experiment [8], in experiment [12], in [4] and in experiment [5].
With `CC1(CO)CN(c2ccccc2)NC1=O` (configuration not stated), the molecule was called inactive in experiment [14], in experiment [7], in experiment [8], in experiment [2], in experiment [4] and in experiment [5]. Also, in experiment [6], the call was inactive. In addition, the Potency entry (with Aromatase (Homo sapiens); in experiment [9]; in experiment [11]) was “inactive” throughout.
Take `CCOc1cc([N+](=O)[O-])c(OCC)cc1N1CCOCC1`: the result in experiment [14], in experiment [7], in experiment [16], in experiment [8], in [12] and in experiment [2] was inactive. For the same molecule, the call in experiment [4], in experiment [5] and in experiment [6] was inactive. Moreover, the Potency result in [17], in experiment [18], in experiment [9], in experiment [10] and in experiment [3] was “inactive” throughout. In addition, the Potency with Aromatase (Homo sapiens) was 34.4 µM (active).
With `CC1=C(C(=O)O)N2C(=O)[C@@H](NC(=O)[C@H](N)c3ccc(O)cc3)[C@H]2SC1`, the molecule was called inactive in experiment [7], in experiment [8], in experiment [2], in [4], in [5] and in experiment [6]. The Potency result (with Aromatase (Homo sapiens); in experiment [9]; in [10]; in [11]) was “inactive” in each case.
In the case of `Cc1cccc(OCC(O)CNC(C)(C)C)c1C` (configuration not stated), the Potency result in [1] was “inactive”. Moreover, the result in experiment [4] and in [5] was inactive.
With `COC(=O)c1ccccc1C(=O)c1ccc(OCCN2CCCCC2)cc1`, the molecule was called inactive in experiment [14], in [15], in experiment [7], in experiment [16], in experiment [8] and in [12]. For the same molecule, the molecule was called inactive in experiment [2], in experiment [4], in experiment [5] and in experiment [6]. In addition, the Potency entry (in experiment [17]; in [18]; in the experiment with Aromatase (Homo sapiens); in experiment [9]; in experiment [10]; in [11]) was “inactive” in each case. Also, the Potency result in experiment [3] is “inactive”.
Turning to `CCOCCOC(=O)/C=C/c1ccc(OC)cc1`, the Potency entry in [1] was “inactive”. Besides, the result in [2], in [5] and in experiment [6] was inactive.
Regarding `COc1nccnc1NS(=O)(=O)c1ccc(N)cc1`, the Potency result (in [13]; with Aromatase (Homo sapiens); in experiment [9]; in [10]; in experiment [11]; in [1]) was “inactive” in each case. For the same molecule, the Potency result in experiment [3] was “inactive”. Moreover, the molecule was classed as inactive in [14], in experiment [8], in experiment [12], in experiment [2], in experiment [5] and in [6].
In the case of `N[C@@H](CCC(=O)N[C@@H](CS)C(=O)NCC(=O)O)C(=O)O`, the result in [7], in experiment [8], in experiment [2], in [4] and in [5] was inactive. The Potency entry (in the experiment with Aromatase (Homo sapiens); in [9]; in experiment [10]; in [11]; in [3]) was “inactive” throughout.
Turning to `Brc1ccc(-c2ccccc2)cc1`, the Potency result in experiment [13], in experiment [10], in experiment [11] and in [3] was “inactive” throughout. Also, the call in [14], in experiment [8], in experiment [2], in experiment [4], in experiment [5] and in [6] was inactive.
`Cc1cc(Cl)c(C)cc1Cl`: the outcome in experiment [7], in [8], in [12], in [2], in experiment [4] and in experiment [5] was inactive. In addition, the result in experiment [6] was inactive. The Potency entry (in the experiment with Aromatase (Homo sapiens); in experiment [9]; in experiment [10]; in [11]; in experiment [1]; in experiment [3]) was “inactive” each time.
